Test results taken from PubChem BioAssay (Tox21).
Several values for one entry are separate records, joined by “and”; a condition that tells them apart may be missing. Equal values may be shown once. Results filed as inconclusive are left out. Activity calls are given as the source filed them. Unless noted, the call rests on the fitted dose curve; in most records, active means well fitted curve in the direction sought with a large enough effect in the repeat runs; inconclusive means weak or mixed curves; inactive means no such curve, though single readings can be large; an effect the other way counts as inactive or inconclusive.

Tests used:
[1] = target: Acetylcholinesterase (Homo sapiens) (UniProt P22303); assay: Acetylcholinesterase (AChE) small molecule antagonists: fluorescence cell-based qHTS assay (AID 1347398; calls by dose curve; further: nearly all actives have a fitted effect of over 50% in size; further: potency means the concentration at half of the fitted maximal effect); conditions: Potency: AChE activity
In short: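 SH-SY5Y, 2,000 cells/well, attached overnight; cmpd 30 min 37 C; acetylthiocholine/Thiolite Green cocktail 40 min RT; fluorescence Ex/Em 490/520 nm.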

[2] = target: Acetylcholinesterase (Homo sapiens) (UniProt P22303); assay: Acetylcholinesterase (AChE) small molecule antagonists: enzyme-based qHTS assay with human liver microsomes (AID 1347399; calls by dose curve; further: nearly all actives have a fitted effect of over 60% in size; further: potency means the concentration at half of the fitted maximal effect); conditions: Potency: qHTS inhibition
In short: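 Recombinant human AChE (50 mU/mL in the enzyme mix) and human liver microsomes (0.25 mg/mL final) were preincubated with compound and NADPH (0.25 mg/mL final) for 30 min at 37 C. Acetylthiocholine/DTNB was then added; thiocholine was read colorimetrically after 10 min at room temperature.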

[3] = target: Cytochrome P450 2D6 (Homo sapiens) (UniProt P10635); assay: Cytochrome P450 Family 2 Subfamily D Member 6 (CYP2D6) small molecule antagonists: luciferase reporter qHTS assay (AID 1671196); further: nearly all actives have a fitted effect of over 50% in size; further: potency means the concentration at half of the fitted maximal effect; on activity change, negative = inhibition: series mostly up to about 120 µM
In short: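 Chemicals tested for interference with CYP2D6 activity; proluciferin substrate, NADPH regeneration, 1 h at room temperature, luminescent detection.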

[4] = target: Cytochrome P450 2C19 (Homo sapiens) (UniProt P33261); assay: Cytochrome P450 Family 2 Subfamily C Member 19 (CYP2C19) small molecule antagonists: luciferase reporter qHTS assay (AID 1671197); further: nearly all actives have a fitted effect of over 65% in size; further: potency means the concentration at half of the fitted maximal effect; on activity change, negative = inhibition: series mostly up to about 120 µM
In short: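 Luminescent readout of CYP2C19 activity: luciferin product detected 20 min after adding detection reagent. Before that, compound and enzyme-substrate mix preincubated 10 min at room temperature; NADPH-regenerating system started a 1 h, 37C reaction. Ketoconazole as positive control.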

[5] = target: Cytochrome P450 1A2 (Homo sapiens) (UniProt P05177); assay: Cytochrome P450 Family 1 Subfamily A Member 2 (CYP1A2) small molecule antagonists: luciferase reporter qHTS assay (AID 1671199); further: nearly all actives have a fitted effect of over 50% in size; further: potency means the concentration at half of the fitted maximal effect; on activity change, negative = inhibition: series mostly up to about 120 µM
In short: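 Read-out is luminescence from luciferin detection reagent (20 min) proportional to CYP1A2 activity; compounds in DMSO preincubated 10 min with enzyme and proluciferin substrate, then NADPH regeneration solution, 1 h, room temperature.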

[6] = target: Cytochrome P450 3A4 (Homo sapiens) (UniProt P08684); assay: Cytochrome P450 Family 3 Subfamily A Member 4 (CYP3A4) small molecule antagonists: luciferase reporter qHTS assay (AID 1671201); further: nearly all actives have a fitted effect of over 50% in size; further: potency means the concentration at half of the fitted maximal effect; on activity change, negative = inhibition: series mostly up to about 120 µM
In short: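 Setup: enzyme-substrate mix, compound pin transfer, 10 min RT. Reaction: NADPH regeneration solution, 1 h RT. Readout: detection reagent stops turnover, luminescence measured after 20 min, expressed in relative luminescence units.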

[7] = target: Voltage-gated inwardly rectifying potassium channel KCNH2 (Homo sapiens) (UniProt Q12809); assay: Human Ether-a-go-go-Related Gene (hERG) channel small molecule antagonists: fluorescence cell-based qHTS assay (AID 1671200)
In short: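 Measured: Tl+ flux via fluorescence (480/540 nm) in hERG-expressing U2OS cells after 1 h dye loading at room temperature.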

[8] = target: Cytochrome P450 2C9 (Homo sapiens) (UniProt P11712); assay: Cytochrome P450 Family 2 Subfamily C Member 9 (CYP2C9) small molecule antagonists: luciferase reporter qHTS assay (AID 1671198); further: nearly all actives have a fitted effect of over 50% in size; further: potency means the concentration at half of the fitted maximal effect; on activity change, negative = inhibition: series mostly up to about 120 µM
In short: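 P450-Glo proluciferin substrate with CYP2C9 enzyme; 10 min RT preincubation, then NADPH regeneration 1 h at 37C; luciferin detection reagent 20 min RT, luminescence in relative luminescence units.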
On the % scale 0 is the no-effect control and ±100 the full control effect.

Acetylcholinesterase (Homo sapiens), sequence (P22303 whole entry, looked up): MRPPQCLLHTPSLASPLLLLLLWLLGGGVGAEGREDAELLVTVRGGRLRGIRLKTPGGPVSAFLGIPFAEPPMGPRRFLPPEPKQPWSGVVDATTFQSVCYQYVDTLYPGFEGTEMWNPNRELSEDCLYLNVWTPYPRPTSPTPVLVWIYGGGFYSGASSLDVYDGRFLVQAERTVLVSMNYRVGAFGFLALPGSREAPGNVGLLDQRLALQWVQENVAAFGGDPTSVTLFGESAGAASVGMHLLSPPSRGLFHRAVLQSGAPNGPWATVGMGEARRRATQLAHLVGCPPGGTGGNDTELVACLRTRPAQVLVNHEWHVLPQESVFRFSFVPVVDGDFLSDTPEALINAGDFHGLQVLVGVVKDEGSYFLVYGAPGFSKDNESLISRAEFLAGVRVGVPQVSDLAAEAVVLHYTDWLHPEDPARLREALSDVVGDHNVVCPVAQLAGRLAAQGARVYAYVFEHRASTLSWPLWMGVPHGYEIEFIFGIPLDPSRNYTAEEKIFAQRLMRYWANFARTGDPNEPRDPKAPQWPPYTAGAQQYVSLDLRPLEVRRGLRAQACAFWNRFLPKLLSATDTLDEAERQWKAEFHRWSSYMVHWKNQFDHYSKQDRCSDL
Cytochrome P450 2D6 (Homo sapiens), sequence (P10635 whole entry, looked up): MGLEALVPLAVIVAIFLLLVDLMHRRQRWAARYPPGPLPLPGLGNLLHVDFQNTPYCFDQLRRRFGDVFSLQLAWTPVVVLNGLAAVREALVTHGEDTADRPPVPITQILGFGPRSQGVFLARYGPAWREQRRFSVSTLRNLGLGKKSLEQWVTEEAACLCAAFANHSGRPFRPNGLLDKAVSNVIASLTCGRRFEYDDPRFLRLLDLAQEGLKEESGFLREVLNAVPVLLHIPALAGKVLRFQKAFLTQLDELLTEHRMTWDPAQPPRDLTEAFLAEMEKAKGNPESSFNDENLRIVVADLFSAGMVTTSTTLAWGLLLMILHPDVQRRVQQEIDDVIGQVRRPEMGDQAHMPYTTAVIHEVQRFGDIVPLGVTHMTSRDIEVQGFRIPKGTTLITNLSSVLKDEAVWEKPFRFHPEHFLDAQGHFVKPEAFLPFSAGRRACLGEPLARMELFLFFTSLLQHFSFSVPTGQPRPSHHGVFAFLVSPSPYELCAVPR
Cytochrome P450 2C19 (Homo sapiens), sequence (P33261 whole entry, looked up): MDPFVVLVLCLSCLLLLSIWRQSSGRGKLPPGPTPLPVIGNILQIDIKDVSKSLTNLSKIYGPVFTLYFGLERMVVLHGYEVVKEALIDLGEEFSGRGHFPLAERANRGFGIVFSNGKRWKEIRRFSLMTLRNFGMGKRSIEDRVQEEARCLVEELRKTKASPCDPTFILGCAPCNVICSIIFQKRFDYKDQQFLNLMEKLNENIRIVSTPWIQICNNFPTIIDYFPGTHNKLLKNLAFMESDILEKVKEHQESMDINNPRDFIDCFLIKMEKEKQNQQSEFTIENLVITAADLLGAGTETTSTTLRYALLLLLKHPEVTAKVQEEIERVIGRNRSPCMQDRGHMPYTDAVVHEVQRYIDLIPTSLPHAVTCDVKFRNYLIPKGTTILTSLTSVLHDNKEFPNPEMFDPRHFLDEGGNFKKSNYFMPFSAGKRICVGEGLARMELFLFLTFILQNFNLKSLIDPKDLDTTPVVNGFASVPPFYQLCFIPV
Cytochrome P450 1A2 (Homo sapiens), sequence (P05177 whole entry, looked up): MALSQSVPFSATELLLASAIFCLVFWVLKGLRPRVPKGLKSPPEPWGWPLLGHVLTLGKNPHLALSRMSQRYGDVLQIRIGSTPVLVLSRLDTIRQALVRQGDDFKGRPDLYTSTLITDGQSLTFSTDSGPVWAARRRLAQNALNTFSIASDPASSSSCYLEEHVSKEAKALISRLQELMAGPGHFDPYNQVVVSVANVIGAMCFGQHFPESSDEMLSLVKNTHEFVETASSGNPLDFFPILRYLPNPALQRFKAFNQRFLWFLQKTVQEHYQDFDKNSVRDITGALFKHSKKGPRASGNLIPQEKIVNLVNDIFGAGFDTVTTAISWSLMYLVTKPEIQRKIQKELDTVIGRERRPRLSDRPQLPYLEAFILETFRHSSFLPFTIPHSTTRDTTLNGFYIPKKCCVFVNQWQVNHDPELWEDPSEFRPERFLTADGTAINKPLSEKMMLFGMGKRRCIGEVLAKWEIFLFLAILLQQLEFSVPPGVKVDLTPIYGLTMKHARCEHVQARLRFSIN
Cytochrome P450 3A4 (Homo sapiens), sequence (P08684 whole entry, looked up): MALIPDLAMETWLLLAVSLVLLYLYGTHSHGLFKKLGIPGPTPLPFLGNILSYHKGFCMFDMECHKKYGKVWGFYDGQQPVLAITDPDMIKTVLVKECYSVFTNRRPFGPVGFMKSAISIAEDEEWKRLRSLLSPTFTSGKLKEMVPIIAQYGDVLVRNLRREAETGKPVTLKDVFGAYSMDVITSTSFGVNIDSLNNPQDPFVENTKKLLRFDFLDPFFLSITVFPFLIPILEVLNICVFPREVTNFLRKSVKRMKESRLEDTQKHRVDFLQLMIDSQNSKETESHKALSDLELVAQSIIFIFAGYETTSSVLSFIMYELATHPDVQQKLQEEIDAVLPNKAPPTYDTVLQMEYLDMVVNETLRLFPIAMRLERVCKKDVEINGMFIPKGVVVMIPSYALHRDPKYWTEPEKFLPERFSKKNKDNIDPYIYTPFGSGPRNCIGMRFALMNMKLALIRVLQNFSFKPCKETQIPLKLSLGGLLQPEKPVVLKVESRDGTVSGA
Voltage-gated inwardly rectifying potassium channel KCNH2 (Homo sapiens), sequence (Q12809 whole entry, looked up): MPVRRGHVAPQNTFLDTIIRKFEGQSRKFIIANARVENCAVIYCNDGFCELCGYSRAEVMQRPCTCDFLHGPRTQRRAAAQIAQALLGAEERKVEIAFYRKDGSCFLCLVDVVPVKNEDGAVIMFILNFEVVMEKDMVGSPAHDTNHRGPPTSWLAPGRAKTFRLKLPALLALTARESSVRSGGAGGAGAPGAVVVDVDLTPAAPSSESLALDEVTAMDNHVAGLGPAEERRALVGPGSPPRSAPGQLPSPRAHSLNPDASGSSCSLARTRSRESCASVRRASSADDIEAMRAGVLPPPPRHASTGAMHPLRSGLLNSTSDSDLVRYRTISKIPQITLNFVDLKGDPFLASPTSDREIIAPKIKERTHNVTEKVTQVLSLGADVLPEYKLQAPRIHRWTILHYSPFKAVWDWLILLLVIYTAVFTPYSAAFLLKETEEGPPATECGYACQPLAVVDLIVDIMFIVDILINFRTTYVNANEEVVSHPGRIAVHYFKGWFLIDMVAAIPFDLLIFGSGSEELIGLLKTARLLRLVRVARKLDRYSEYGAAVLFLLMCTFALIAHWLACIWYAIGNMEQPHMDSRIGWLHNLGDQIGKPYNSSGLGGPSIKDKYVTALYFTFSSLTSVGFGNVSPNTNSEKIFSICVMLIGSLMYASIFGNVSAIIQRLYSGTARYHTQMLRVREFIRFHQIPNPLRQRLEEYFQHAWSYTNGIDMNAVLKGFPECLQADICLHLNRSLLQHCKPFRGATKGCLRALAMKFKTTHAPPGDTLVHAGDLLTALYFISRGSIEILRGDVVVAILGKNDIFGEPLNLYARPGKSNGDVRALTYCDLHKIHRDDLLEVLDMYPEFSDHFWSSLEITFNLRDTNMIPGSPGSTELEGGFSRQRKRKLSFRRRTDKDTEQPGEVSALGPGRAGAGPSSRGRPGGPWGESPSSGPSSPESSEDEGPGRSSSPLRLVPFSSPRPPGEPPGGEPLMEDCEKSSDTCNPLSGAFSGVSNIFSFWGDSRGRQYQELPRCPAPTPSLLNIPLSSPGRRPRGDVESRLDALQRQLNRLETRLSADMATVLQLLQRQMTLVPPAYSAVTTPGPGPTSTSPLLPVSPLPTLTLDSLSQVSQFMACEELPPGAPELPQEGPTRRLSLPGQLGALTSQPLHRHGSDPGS
Cytochrome P450 2C9 (Homo sapiens), sequence (P11712 whole entry, looked up): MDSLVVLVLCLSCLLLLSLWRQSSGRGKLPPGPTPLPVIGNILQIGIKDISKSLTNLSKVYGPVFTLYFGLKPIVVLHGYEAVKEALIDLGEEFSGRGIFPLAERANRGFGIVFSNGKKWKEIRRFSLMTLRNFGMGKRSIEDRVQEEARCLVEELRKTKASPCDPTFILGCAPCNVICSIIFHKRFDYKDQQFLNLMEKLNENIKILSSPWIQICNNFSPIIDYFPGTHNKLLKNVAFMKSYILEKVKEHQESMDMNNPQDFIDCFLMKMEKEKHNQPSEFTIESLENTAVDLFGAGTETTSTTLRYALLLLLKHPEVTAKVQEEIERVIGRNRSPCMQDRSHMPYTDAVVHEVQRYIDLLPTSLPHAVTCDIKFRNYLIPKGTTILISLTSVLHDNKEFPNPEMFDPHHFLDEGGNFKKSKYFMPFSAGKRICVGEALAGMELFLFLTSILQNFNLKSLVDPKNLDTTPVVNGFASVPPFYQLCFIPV

ClCc1cccc(Cl)c1
active: Potency [3] 27.5 µM
inactive: Potency [1] | Potency [2] | Potency [4] | Potency [5] | Potency [6]

CO[C@@H]1[C@H](OC(=O)NC(=O)CCl)CC[C@]2(CO2)[C@H]1[C@@]1(C)O[C@@H]1CC=C(C)C
active: Potency [4] 21.8 µM | Potency [6] 7.74 µM
inactive: activity change, negative = inhibition [1] -0.397% [at 23.8 µM] | activity change, negative = inhibition [2] -0.551% [at 23.6 µM] | activity change, negative = inhibition [3] -6.64% [at 23.6 µM] | activity change, negative = inhibition [7] 7.85% [at 15.8 µM]

N#Cc1ccc(Cl)cc1
inactive: Potency [1] | Potency [2] | Potency [3] | Potency [4] | Potency [5] | Potency [7] | Potency [6]

Cc1ccccc1CCl
inactive: Potency [1] | Potency [2] | Potency [3] | Potency [4] | Potency [5] | Potency [6]

[CH3][Sn]([CH3])([Cl])[Cl]
inactive: Potency [1] | Potency [2] | Potency [3] | Potency [4] | Potency [5] | Potency [7] | Potency [6]

Cl/C=C\Cl
inactive: Potency [1] | Potency [2] | Potency [3] | Potency [4] | Potency [5] | Potency [7] | Potency [6]

O=C(CBr)OCc1ccccc1
active: Potency [8] 35.6 µM
inactive: Potency [1] | Potency [2] | Potency [3] | Potency [5] | Potency [7] | Potency [6]

C=C(C#N)CCC#N
inactive: Potency [1] | Potency [2] | Potency [3] | Potency [4] | Potency [7] | Potency [6]

c1ccc(C2CC2)c(OCC2=NCCN2)c1
active: Potency [3] 4.36 µM
inactive: Potency [1] | Potency [2] | Potency [4] | Potency [7] | Potency [6]

CCCCCCCCCCOC(=O)c1ccccc1C(=O)OCCCCCCCCCC
inactive: Potency [1] | Potency [2] | Potency [3] | Potency [4] | Potency [5] | Potency [7] | Potency [6]

CC1C(=O)C[C@]2(C(C)C)C[C@H]12 (some centres undefined)
inactive: Potency [1] | Potency [2] | Potency [7] | Potency [6]
active: Potency [3] 34.5 µM | Potency [4] 34.5 µM

CO/N=C(/C(=O)OC)c1ccccc1COc1ccccc1C
inactive: Potency [1] | Potency [2] | Potency [3] | Potency [7] | Potency [6]
active: Potency [4] 0.633 µM | Potency [5] 20 µM

CC1Sc2c(C(=O)O)c(=O)c3cc(F)c(N4CCNCC4)cc3n21 (centres undefined)
inactive: Potency [1] | Potency [2] | Potency [3] | Potency [4] | Potency [5] | Potency [7] | Potency [6]

Brc1ccc(Oc2ccccc2)cc1
inactive: Potency [1] | Potency [2] | Potency [3] | Potency [7] | Potency [6]
active: Potency [4] 81.7 µM and 31.7 µM

O=C(NC(=O)c1c(F)cccc1F)Nc1cc(Cl)c(Oc2ncc(C(F)(F)F)cc2Cl)c(Cl)c1
inactive: Potency [1] | Potency [2] | Potency [3] | Potency [5] | Potency [7] | Potency [6]

Clc1cc(C(Cl)(Cl)Cl)cnc1Cl
active: Potency [6] 8.94 µM
inactive: Potency [1] | Potency [2] | Potency [3]

CCBr
inactive: Potency [1] | Potency [2] | Potency [4] | Potency [7] | Potency [6]

N#Cc1cc(I)c(O)c(I)c1
active: Potency [8] 22.4 µM
inactive: Potency [1] | Potency [2] | Potency [3] | Potency [7] | Potency [6]

CCC(Br)(CC)C(=O)NC(N)=O
inactive: Potency [1] | Potency [2] | Potency [4] | Potency [5] | Potency [7] | Potency [6]

COC(=O)C(Br)CBr (centres undefined)
active: Potency [5] 35.6 µM
inactive: Potency [1] | Potency [2] | Potency [3] | Potency [6]

CCCCN(N=O)C(=N)N[N+](=O)[O-]
active: Potency [5] 40.8 µM
inactive: Potency [1] | Potency [2] | Potency [4] | Potency [8] | Potency [7]

CCOP(=S)(OCC)Oc1nc(Cl)c(Cl)cc1Cl
active: Potency [1] 35.7 µM and 35.6 µM | Potency [2] 56.6 nM and 894 nM | Potency [4] 2.25 µM and 5.03 µM | Potency [8] 7.99 µM and 10 µM | Potency [5] 2.53 µM and 3.56 µM | Potency [6] 1.13 µM and 2 µM

O=NN1CCNCC1
active: Potency [4] 44.3 µM
inactive: Potency [1] | Potency [2] | Potency [7] | Potency [6]

CCOS(C)(=O)=O
inactive: Potency [1] | Potency [2] | Potency [4] | Potency [8] | Potency [7] | Potency [6]

Brc1ccccc1
inactive: Potency [1] | Potency [2] | Potency [3] | Potency [8] | Potency [7] | Potency [6]

C=CC(C)=O
inactive: Potency [1] | Potency [2] | Potency [3] | Potency [7] | Potency [6]

O=C(O)C1(c2ccc3c(c2)OC[C@H](Cc2ccc(-c4ccccc4)cc2)[C@H]3O)CCCC1
inactive: Potency [1] | Potency [2] | Potency [3] | Potency [5] | Potency [7] | Potency [6]

COC(C)(C)CCC[C@H](C)C/C=C/C(C)=C/C(=O)OC(C)C
inactive: Potency [1] | Potency [2]
active: Potency [4] 17.8 µM | Potency [8] 22.4 µM | Potency [5] 35.6 µM | Potency [6] 20 µM

C=COC(C)=O
inactive: Potency [1] | Potency [2] | Potency [4] | Potency [8] | Potency [6]
active: Potency [5] 41.3 µM

Nc1ccc([N+](=O)[O-])cc1[N+](=O)[O-]
active: Potency [5] 6.92 µM
inactive: Potency [1] | Potency [2] | Potency [4] | Potency [8] | Potency [7] | Potency [6]

CC(C)(CCl)C(=O)Cl
inactive: Potency [1] | Potency [2] | Potency [4] | Potency [8] | Potency [5] | Potency [7] | Potency [6]
